From PubChem BioAssay
KCNQ2 block = blocks the rat KCNQ2 potassium channel; O88943; CHO-K1 KCNQ2, FluxOR thallium flux, 20 min; active compounds read low; B-score at 10 µM; 310,000 tested, 1.1% active; AID 2156;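 active means fluorescence ratio B-score at most minus 3 library SDs, with starting brightness B-score within 2 library SDs, cut at about -5.5 in these data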
KCNQ2 pot = potentiators of rat KCNQ2 potassium channel | CHO-K1 KCNQ2, FluxOR thallium flux fluorescence; active compounds read high | 310,000 tested, 0.54% active | B-score at 10 µM | O88943 | AID 2239;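 active means fluorescence ratio B-score at least 3 SD of library B-scores, with initial fluorescence B-score within 3 of them, cut at about 5.3 in these data; same plate scores as AID 2156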;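 further: B-score of peak minus minimum over baseline fluorescence ratio after K+ and Tl+ stimulus; positive B-score means potentiation of KCNQ2 with more thallium influx and brighter signal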
* hit, by the source's call; i = inactive; / = no result given. The list is not random: actives were taken first. Their share in the collection is about 1.6%.

SMILES | KCNQ2 block | KCNQ2 pot
CCN(CC)CCOc1ccc(Br)cc1 | i | /
CN(CCCC(=O)NC1CC(C)(C)NC(C)(C)C1)S(=O)(=O)c1ccc([N+](=O)[O-])cc1 | i | /
CC(C)(C)NC(=O)CN(Cc1ccc(F)cc1)C(=O)Cn1nnc(-c2ccc(F)cc2)n1 | i | 0.04
CCN1CCc2c(C#N)c(N3CCCCC3)nc(N3CCOCC3)c2C1 | i | /
CSc1nnc2ccc(-c3cccs3)nn12 | i | 0.95
CCN(CC)S(=O)(=O)c1ccc(Cl)c(C(=O)Nc2cc(C)nn2-c2ccccc2C(F)(F)F)c1 | i | /
Cc1cccn2c(CN[C@H]3CCCCNC3=O)c(C(=O)N3CCOCC3)nc12 | i | 0.09
CC(C)c1ccc(-c2cc(C(=O)N3CCOCC3)c3cc(Br)ccc3n2)cc1 | -6* | -6
CCC(=O)NCCc1nc2cc(NC(=O)c3ccco3)ccc2n1C | i | 0.09
Cc1ccc(S(=O)(=O)NCCC(=O)N2CCCCCCC2)cc1 | i | /
CCN1CCN(c2nc(C)c3c(n2)CC(C)CC3=O)CC1 (stereo not given) | i | 0.57
Cc1ccc2nc3c(cc(C#N)c(=N)n3Cc3cccnc3)c(=O)n2c1 | i | 0.55
Cc1[nH]n(-c2ccccc2)c(=O)c1C(C[N+](=O)[O-])c1ccc(Br)cc1 (stereo not given) | i | /
Cc1ccc(NC(=O)c2sccc2SCc2cccc(C(F)(F)F)c2)cc1 | -6.8* | -6.8
Cc1csc(SCC(=O)Nc2ccc(Cl)cn2)n1 | i | 0.39
COc1ccc(C)cc1NC(=O)C(Sc1nnc(-c2ccncc2)n1-c1ccc(Cl)cc1)c1ccccc1 (stereo not given) | -7.9* | -7.9
O=C(NCC1CCCC(CNC(=O)N2CCc3ccccc32)C1)N1CCc2ccccc21 (stereo not given) | -5.8* | -5.8
O=C(NC(=S)Nc1nc(-c2cccc3ccccc23)cs1)c1cc2ccccc2o1 | i | 8.2*
CCOC(=O)C1CCN(C(=O)CSc2ccccc2Cl)CC1 | i | /
Cc1ccsc1C(=O)Nc1ccc(OCc2ccccc2)cc1 | i | 0.86
Cc1ccc(C(=O)Nc2c(-c3cccs3)nc3cc(C)ccn23)cc1 | i | 0.53
CC(=O)c1c(C)nc2ccc(Br)cc2c1-c1ccccc1 | -7.8* | -7.8
C=CCOC(=O)/C(=C\c1cccc2ccccc12)NC(=O)c1ccccc1 | -5.8* | -5.8
Cc1ccc(S[C@@H](CCN2CC[C@H](NC(=O)OCc3ccccc3)CCC2=O)c2ccccc2)cc1 | -6.9* | -6.9
O=C(/C=C/c1ccc([N+](=O)[O-])cc1)NCc1ccco1 | i | 0.51
SMILES | KCNQ2 block | KCNQ2 pot
COc1ccc(S(=O)(=O)N(C)C2(C)CCS(=O)(=O)C2)cc1OC (stereo not given) | i | /
CSc1nnc(-c2sccc2OCc2ccccc2)n1C | i | /
CC(=O)C(Cc1ccccc1)NC(=O)CCl (stereo not given) | i | /
COc1ccc(C(=O)NC(C)CCc2ccccc2)c(O)c1 (stereo not given) | i | 2.4
C/C(=C\c1ccccc1)C(=O)N1CCN(c2cccc(C(F)(F)F)c2)CC1 | -6.2* | -6.2
CCc1ccc(NC(=O)c2ccc(F)c(S(=O)(=O)N(CC)c3ccccc3)c2)cc1 | i | /
Cc1cccc(N2CCN(C(=O)c3ccc4c(c3)c(C)c(C)n4C)CC2C)c1 (stereo not given) | -6.1* | -6.1
O=C1CSC(c2cccnc2)N1C1CCCCC1 (stereo not given) | i | 0.39
CSc1nc(Cl)c(Cc2ccc(OC(C)C)cc2)c(N(C)C)n1 | -6* | -6
O=[N+]([O-])c1ccc(C2CCCC/C2=N/OCc2ccc(F)cc2)c([N+](=O)[O-])c1 (stereo not given) | i | /
N#CC(C#N)=Cc1ccccc1OCc1ccccc1 | i | /
CC(C)Cc1ccc(CN2CCCC(NC(=O)c3ccnn3C)C2)cc1 (stereo not given) | i | /
CC(C)(C)c1nc(NC(=O)Nc2ccccc2)sc1Br | i | 2
CCN(Cc1ccccc1)C(c1ccc(C)cc1)c1nnnn1C(C)(C)C (stereo not given) | -11* | -11
COc1ccc(CNCCC(c2ccccc2)c2ccc(OC(C)C)cc2)cc1OC (stereo not given) | i | /
CC(=O)N/C(=C\c1ccccc1)C(=O)OCCCOC(=O)/C(=C/c1ccccc1)NC(C)=O | i | /
O=C(NCc1ccc2c(c1)OCO2)C1CCN(S(=O)(=O)c2cccs2)CC1 | i | 1.1
CSc1cccc(NC(=O)N2CCN(C)CC2)c1 | i | 0.01
O=C(NCc1ccccn1)c1ccccc1OCc1ccc(F)cc1 | -6.4* | -6.4
CCN1CCN(c2oc(COc3ccc(-c4ccccc4)cc3)nc2C#N)CC1 | i | /
Cc1cccc(Nc2nnc(SCC(=O)NC3CCCc4ccccc43)s2)c1C (stereo not given) | -5.9* | -5.9
O=C(CN1CCOCC1)Nc1ccc([N+](=O)[O-])cc1 | i | 0.22
CCc1cc(SC#N)cc(C)c1NC(=O)CCl | i | 11*
O=C(Nc1cc(C(F)(F)F)ccc1N1CCOCC1)C1Cc2ccccc2CN1C(=O)c1ccco1 (stereo not given) | -6.5* | -6.5
O=C1CCc2cc(S(=O)(=O)NCc3ccc(F)cc3)cc3c2N1CCC3 | i | 0.11
SMILES | KCNQ2 block | KCNQ2 pot
O=S(=O)(Nc1cc2nc3ccccc3nc2n1Cc1ccccc1)c1ccc(Cl)cc1 | i | /
COc1ccc(NC(=O)Cc2ccc(Cl)c(Cl)c2)cn1 | i | /
CCOC(=O)c1c(NC(=O)Cc2cccs2)sc2c1CCCC2 | i | /
O=C(CCN1Cc2ccccc2C1)c1ccc2c(c1)OCCO2 | -5.9* | -5.9
COc1ccc(N=C2S/C(=C\c3ccc(C)o3)C(=O)N2CC(C)C)cc1 | -6.1* | -6.1
Cc1nc2scc(-c3ccccc3)c2c(=O)n1/N=C/c1ccco1 | -6.4* | -6.4
O=C(c1ccco1)N1CCN(C(=S)NCc2ccc(F)cc2)CC1 | i | /
CN1CCN(c2ccc(Cl)cc2NC(=O)/C=C/c2cccc(F)c2)CC1 | -6.5* | -6.5
CC(NC(=O)C(=O)N/N=C\c1cccc([N+](=O)[O-])c1)c1ccccc1 (stereo not given) | i | 1.1
CC(O)(C#CCN1CCOCC1)c1ccccc1 (stereo not given) | i | 0.49
Cc1onc(-c2ccccc2)c1C(=O)OCC(=O)Nc1cc(S(=O)(=O)N2CCOCC2)ccc1Cl | i | /
O=C(CCc1ccccc1)N/N=C/c1cccc([N+](=O)[O-])c1 | i | 2.2
O=C(NC(=S)Nc1ccc2nc[nH]c2c1)c1ccccc1 | i | /
COc1ccccc1NC(=O)c1nn(C)c(C(=O)Nc2ccccc2OC)c1[N+](=O)[O-] | i | /
COc1ccc(Cc2nc(C(=O)Nc3ccc(Cl)cc3)cs2)cc1 | -5.8* | -5.8
COc1ccccc1-c1cc(C(=O)N2CCCc3ccccc32)no1 | -6* | -6
O=C(NCc1ccc(F)cc1)C(c1ccccc1)c1ccccc1 | i | /
COc1ccc(C(=O)COC(=O)[C@H](C)Nc2ccc(C(F)(F)F)cc2[N+](=O)[O-])cc1 | i | 0.01
CC(C)(C)OC1NS(=O)(=O)OCC1NCOC(Cl)(Cl)Cl (stereo not given) | i | /
Cc1cc(C)c2nc(N3CCC(C(=O)NCCCN4CCCCC4)CC3)sc2c1 | -6.5* | -6.5
CC1CN(C(=O)CCC(=O)NCc2ccccc2Cl)c2ccccc2S1 (stereo not given) | -7.4* | -7.4
